Source: PubChem BioAssay
This is a sample that favours compounds with a hit; in the whole collection about 3.5% have one here.
LEDGF integ inh – blocks HIV-1 LEDGF/p75-dependent DNA integration; TR-FRET IN-LEDGF/p75 DNA integration, Eu/Cy5; AID 743269; actives 0.64% (n = 370,000); inhibition, % at 3.7 µM;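 active = inhibition above the screen-wide mean plus 3 SD, cut at about 13% in these data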;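 also: signal is the Cy5 over europium emission ratio at 671 and 618 nm; 0% = plate median of compound wells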
UHRF1 MBD2 ctr – blocks human UHRF1 binding to methylated DNA. Q96T88. UHRF1 binding to methylated oligo, TR-FRET. inhibition, % at 4.4 µM. actives 0.75% (n = 370,000). AID 687016; in the data active = inhibition above about 21%;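 also: UHRF1 SRA domain binding a hemimethylated CpG hairpin DNA probe; 0% = median of test compound wells and 100% = reference inhibitor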
MBD2 DNA inh – inhibitors of human MBD2 binding to methylated oligonucleotide. inhibition, % at 4.4 µM. AID 686964. actives 0.31% (n = 370,000). TR-FRET; in the data active = inhibition above about 13%
DNMT1 inh – inhibitors of human DNMT1 | actives 0.83% (n = 360,000) | DNMT1 molecular beacon, Hinp1I cleavage, fluorescence | inhibition (reported as % activation of signal), % at 10 µM; in the data active = inhibition above about 50%
PG9 binder – PG9 antibody binding by small molecule; TR-FRET gp120-PG9 antibody binding; inhibition, % at 6.7 µM; actives 0.43% (n = 360,000); in the data active = inhibition above about 8.5%
rCAG binder – molecules binding r(CAG) RNA repeats; r(CAG) RNA repeat, TO-PRO-1 dye displacement fluorescence; inhibition, % at 3 µM; actives 1.3% (n = 370,000); AID 651821;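 active = inhibition above the plate cutoff, the mean of all test compounds on that plate plus 3 SD, cut at about 35% in these data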;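 also: 0% = DMSO alone and 100% = 100 µM mitoxantrone as full dye displacement; higher means more dye released from RNA so lower well fluorescence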
rCAG bind conf – r(CAG) RNA repeat binding, confirmation. shares compounds with rCAG binder. actives 70% (n = 4,300). inhibition, % at 3 µM. TO-PRO-1 dye displacement fluorescence;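 active = inhibition above a per-plate cutoff, the mean inhibition of sample wells plus 3 SD, cut at about 35% in these data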;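 also: loss of TO-PRO-1 fluorescence as compound displaces dye from 1x1 AA loop RNA; 0% = DMSO only wells and 100% = 100 µM mitoxantrone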
DNA CAG counter – DNA CAG dye complex inhibition counter-screen; shares compounds with rCAG binder; d(CAG) DNA oligo TO-PRO-1 dye displacement, fluorescence; inhibition, % at 3 µM; actives 94% (n = 4,300);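 active = inhibition above its plate's cutoff, the mean test-well inhibition plus 3 SD, cut at about 4.8% in these data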;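 also: 0% = DNA dye mix with DMSO and 100% = 100 µM mitoxantrone; hits displace the dye from DNA and so lower well fluorescence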
DNA CAG DR – disrupts DNA CAG TO-PRO-1 complex in dose response. actives 20% (n = 250). DNA CAG/GTC duplex TO-PRO-1 dye displacement fluorescence. shares compounds with rCAG binder. IC50, µM; in the data active = IC50 below about 10 µM
* = called active by the depositor; i = inactive; / = no result shown.

SMILES	LEDGF integ inh	UHRF1 MBD2 ctr	MBD2 DNA inh	DNMT1 inh	PG9 binder	rCAG binder	rCAG bind conf	DNA CAG counter	others
CC(C)(C)c1ccc(OCCSc2nc3ccccc3n2CC(=O)O)cc1	5	-1	0	-1	-2	39*	43*	11*
COC(=O)CC1=NN(c2ccc(OC)cc2)C(=O)C1	1	-4	-6	-7	-3	43*	2	0
CCc1ccc([C@@H]2CC=C(C(=O)O)[C@H](c3ccccc3F)N2S(=O)(=O)c2ccc(C)cc2)cc1	2	-4	3	0	2	69*	73*	35*
O=C(O)c1cc(NC(=O)c2ccc([N+](=O)[O-])cc2)cc(NC(=O)c2ccc([N+](=O)[O-])cc2)c1	-3	1	4	-2	0	50*	34	7.2*
OCC[C@@H]1NCc2cc(CO)cc(-c3ccccc3)c21	-5	0	-1	-4	-1	3	/	/
Cc1cc(NC(=O)CSc2nnc(-c3ccncc3)n2C)n(-c2ccccc2)n1	0	0	7	1	0	-3	/	/
COc1cc(/C=C/C(=O)OC[C@H]2O[C@H](OC3(CO)OC(CO)C(O)C3O)[C@H](O)[C@@H](O)[C@@H]2O)ccc1O (stereo partly specified)	3	-3	-4	0	-1	2	/	/
CCCNC(=O)c1ccc(N2CCC3(CC2)CC(c2cccc(Br)c2)=NO3)c([N+](=O)[O-])c1	0	-4	2	-7	-1	9	/	/
O=[N+]([O-])c1ccccc1C(=Nc1ccccc1)c1c(O)cc(O)cc1O	7	-7	3	-4	1	45*	12	7.7*
O=C(CCN1C(=O)/C(=C\C=C\c2ccccc2)SC1=S)Nc1cccc(C(=O)O)c1	1	-2	4	16	-2	86*	84*	54*
O=C(N=Nc1c(O)[nH]c2ccccc12)c1ccccc1NS(=O)(=O)c1cccs1	-1	-2	-6	-2	-3	65*	41*	15*
O=C(O)c1ccc(Cl)cc1NC(=O)C1CCN(S(=O)(=O)c2cccs2)CC1	2	-1	2	-7	-1	39*	41*	10*
N#Cc1ccc(OCC(=O)N2CCN(c3ccc(C(F)(F)F)cn3)CC2)cc1	0	14	1	0	-2	0	/	/
COc1ccc([C@H]2C[C@@H](O)[C@H](n3cc(-c4ccc(F)cc4)nn3)CN2C(=O)C2CCCCC2)cc1	3	-3	-1	3	0	7	/	/
COC(=O)CSc1nnc(-c2ccc(NS(=O)(=O)c3ccc(Cl)s3)cc2)o1	-3	0	-4	/	/	39*	29	5.8*
CCOc1ccc(Br)cc1S(=O)(=O)Nc1cccc(S(=O)(=O)N(C)C)c1	0	-1	-2	-7	0	13	/	/
Cc1cc(NS(=O)(=O)c2ccc(NC(=O)CCCOc3ccccc3C)cc2)no1	-4	-2	-3	1	-3	38*	34	8.8*
COc1ccccc1/C=C/C(=O)Nc1ccc(S(=O)(=O)Nc2cc(C)on2)cc1	1	-2	0	1	-3	53*	48*	12*
O=C(O)c1cc([N+](=O)[O-])ccc1NCCCc1ccccc1	2	-2	-1	2	0	37*	31	6.5*
Cc1c(C(=O)Nc2cc(S(=O)(=O)N3CCOCC3)ccc2N2CCN(C)CC2)oc2ccccc12	2	-2	3	-8	-2	-3	/	/
O=C(O)/C=C/c1cn(-c2ccccc2)nc1-c1cc2ccccc2o1	0	4	0	-14	-1	67*	73*	26*	DNA CAG DR=i
Cc1nn(C)c(C(=O)Sc2cccc(Cl)c2)c1[N+](=O)[O-]	-7	5	5	1	-1	-3	/	/
COc1ccccc1CN(Cc1cc2cc3c(cc2[nH]c1=O)OCCO3)Cc1nnnn1Cc1ccco1	5	-8	-11	-1	-2	7	/	/
Cn1c2ccccc2c2cc(/C=N/NC(=O)c3cc(O)cc(O)c3)ccc21	4	4	7	23	-2	43*	34	18*
CCCCCC(=O)Nc1ccc(S(=O)(=O)NC2=NCCCCC2)cc1	0	0	3	5	-2	0	/	/
SMILES	LEDGF integ inh	UHRF1 MBD2 ctr	MBD2 DNA inh	DNMT1 inh	PG9 binder	rCAG binder	rCAG bind conf	DNA CAG counter	others
COC(=O)C1=CN(c2ccc(F)cc2)C(N)=C(C#N)C1c1ccc(-c2ccccc2)cc1 (stereo unspecified)	-5	-1	3	/	1	11	/	/
C[C@@H]1CN([C@H](C)CO)C(=O)c2cc(-c3ccc(C(=O)N(C)C)cc3)cnc2O[C@@H]1CN(C)C(=O)c1cccnc1	-13	0	-1	2	-2	1	/	/
Cc1ccc(/C=N/Nc2ccc(C(=O)O)cc2)o1	-1	-1	1	1	-10	-1	/	/
O=[N+]([O-])c1cccc(S(=O)(=O)NCCCn2ccnc2)c1	0	1	3	-2	0	-1	/	/
CCCC(=O)N1CCC1(C)C(=O)NS(=O)(=O)c1ccc(OC)cc1 (stereo unspecified)	3	0	2	1	-2	0	/	/
O=C(Nc1nnc(C2CC2)o1)c1ccc(S(=O)(=O)N2CCCc3ccccc32)cc1	5	-4	-5	-6	-1	36*	32	11*
Cc1noc(NS(=O)(=O)c2ccc(NC(=O)c3cc(-c4ccccc4Cl)nc4ccccc34)cc2)c1C	7	2	6	-2	2	83*	75*	34*	DNA CAG DR=8.5*
O=C(Nc1ccc(S(=O)(=O)Nc2nccs2)cc1)C1CC(=O)N(c2ccc(Cl)cc2)C1 (stereo unspecified)	-2	0	2	-1	-2	54*	41*	15*
Cc1c(N2C(=O)c3ccc(Br)cc3C2=O)c(=O)n(-c2ccccc2)n1C	-1	5	8	2	0	-1	/	/
Cc1cccc2sc(NC(=O)c3ccc(NS(=O)(=O)c4cccs4)cc3)nc12	2	2	2	-9	1	80*	76*	40*
Cc1ccccc1NC(=O)CN1C(=O)N/C(=C\c2ccccc2OCc2ccc(C(=O)O)cc2)C1=O	2	5	3	29	-2	43*	29	7.8*
